# Data from PubChem BioAssay (NCATS).
# Records with an inconclusive call do not appear. Where a call stands in place of a potency, no number is given. Values without a mark were called inactive. The source made the active and inactive calls. The call rests on the fitted dose curve; in most records, active means well fitted curve in the direction sought with a large enough effect; inconclusive means small, poorly fitted or top-dose-only effect, or another doubt; inactive means no such curve, though single readings can be large; an effect the other way counts as inactive or inconclusive.
# Tests used:
# [1] = test system: Zika virus NS2B-NS3 protease (linked construct); experiment: Primary screen NINDS Rhodamine qHTS for Zika virus inhibitors (AID 1347160); further: nearly all actives have a fitted effect of over 55% in size
# In short: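 Kinetic fluorescence (Ex 480 nm, Em 540 nm) over 15 min with 1.5 microM Rhodamine110 peptide and 25 nM linked protease.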
# [2] = qHTS of pediatric cancer cell lines to identify multiple opportunities for drug repurposing: Primary screen for Rh18 cells (AID 1347102); further: nearly all actives have a fitted effect of over 65% in size
# In short: (§1)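 Viability after 48 h compound treatment at 37C, 500-1,000 cells/well, read as ATP luminescence with CellTiter-Glo. Primary screens used 11-point (MIPE, 0.78 nM-46 µM) or 8-point (NPC, 0.59 nM-46 µM) final concentrations; follow-up screens used 11-point dilutions.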
# [3] = qHTS of pediatric cancer cell lines to identify multiple opportunities for drug repurposing: Primary screen for RD cells (AID 1347104); further: nearly all actives have a fitted effect of over 55% in size
# In short: (§2)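 Quantitative HTS format: each compound titrated (MIPE 11 points from 0.78 nM, NPC 8 points from 0.59 nM) onto cells plated 5 hours earlier. After 48 h at 37 degrees C, CellTiter-Glo luminescence was recorded.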
# [4] = qHTS of pediatric cancer cell lines to identify multiple opportunities for drug repurposing: Primary screen for MG 63 (6-TG R) cells (AID 1347105); further: nearly all actives have a fitted effect of over 50% in size
# In short: as §2
# [5] = qHTS of pediatric cancer cell lines to identify multiple opportunities for drug repurposing: Primary screen for control Hh wild type fibroblast cells (AID 1347106);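 further: series mostly up to about 46 µM; a drop in luminescence marks cytotoxicity and a rise apparent proliferation; nearly all actives have a fitted effect of over 55% in size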
# In short: as §1
# [6] = qHTS of pediatric cancer cell lines to identify multiple opportunities for drug repurposing: Primary screen for Rh30 cells (AID 1347107); further: series mostly up to about 46 µM; nearly all actives have a fitted effect of over 75% in size
# In short: as §1
# [7] = qHTS of pediatric cancer cell lines to identify multiple opportunities for drug repurposing: Primary screen for Rh41 cells (AID 1347108);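 further: series mostly up to about 46 µM; luminescence drop marks cytotoxic hits; nearly all actives have a fitted effect of over 70% in size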
# In short: as §2
# [8] = test system: Zika virus NS2B-NS3 protease; experiment: Primary screen GU AMC qHTS for Zika virus inhibitors (AID 1347154); further: nearly all actives have a fitted effect of over 70% in size
# In short: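 Unlinked Zika NS2B hydrophilic domain–NS3 protease complex at 25 nM in 10 mM Tris-HCl pH 8.0, 0.01% Tween 20, with an AMC peptide substrate. Fluorescence change (340/450 nm) over 15 min at room temperature, normalized to controls, fitted to 4-parameter Hill.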
# [9] = qHTS of pediatric cancer cell lines to identify multiple opportunities for drug repurposing: Primary screen for OHS-50 cells (AID 1347103); further: nearly all actives have a fitted effect of over 40% in size
# In short: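 Cells (500-1,000/well) rested 5 h, then received compounds for 48 h; metabolically active cells were measured by CellTiter-Glo luminescence. Final concentrations spanned up to 46 µM (MIPE, 11-point) or 0.59 nM-46 µM (NPC, 8-point) in primary screens, 11-point in follow-ups.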
# [10] = test system: Zika virus NS2B-NS3 protease (unlinked complex); experiment: Primary screen GU Rhodamine qHTS for Zika virus inhibitors: Unlinked NS2B-NS3 protease assay (AID 1347159); further: nearly all actives have a fitted effect of over 60% in size; further: potency means the concentration at half of the fitted maximal effect
# In short: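 A qHTS format was used, with compound concentrations ranging up to 114 microM. Each compound was preincubated with 25 nM NS2B-NS3 protease, and the substrate was then added at 1.5 microM. Curves were fitted with a 4-parameter Hill model.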
# [11] = target: N-terminal Xaa-Pro-Lys N-methyltransferase 1 (Homo sapiens) (UniProt Q9BV86); experiment: qHTS Assay for Inhibitors of N-terminal methyltransferase 1 (NTMT1): LOPAC validation of the NTMT1 SAHH-coupled ThioGlo3 Assay (AID 1347143); details: recombinant NTMT1, SAHH-coupled ThioGlo3 fluorescence;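 further: SAH from peptide methylation measured as thiol fluorescence via SAHH coupling and ThioGlo3; potency means the concentration at half of the fitted maximal effect; nearly all actives have a fitted effect of over 70% in size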
# N-terminal Xaa-Pro-Lys N-methyltransferase 1 (Homo sapiens), sequence (Q9BV86 whole entry, looked up): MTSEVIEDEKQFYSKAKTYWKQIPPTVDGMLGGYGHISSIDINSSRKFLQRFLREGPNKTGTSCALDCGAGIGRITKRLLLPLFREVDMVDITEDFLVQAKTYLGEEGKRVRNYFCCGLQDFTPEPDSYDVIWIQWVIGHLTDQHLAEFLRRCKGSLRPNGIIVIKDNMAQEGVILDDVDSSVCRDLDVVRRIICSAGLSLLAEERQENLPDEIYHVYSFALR
# In short: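 Recombinant human NTMT1 (125nM) was pre-incubated 1 min at room temperature with compounds over a concentration range, then a mix of 100uM SAM, 10uM SAHH and 15uM ThioGlo3 (concentrations in added reagent) was added. ThioGlo3 fluorescence (ex 340/em 450nm) after 30 min was normalized to the initial reading.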
# [12] = test system: Zika virus NS2B-NS3 protease (unlinked); experiment: Optimization of GU AMC qHTS for Zika virus inhibitors: Unlinked NS2B-NS3 protease assay (AID 1347151); further: nearly all actives have a fitted effect of over 80% in size; further: potency means the concentration at half of the fitted maximal effect; on activity change, negative = inhibition: series mostly up to about 52 µM
# In short: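 In this qHTS, compounds acted on 25 nM unlinked Zika NS2B–NS3 in pH 8.0 Tris/Tween buffer. Cleavage of an AMC peptide ran 15 min at room temperature, to about 20% conversion.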
# Furin (Homo sapiens) = Furin (Homo sapiens) (UniProt P09958); experiment: Furin counterscreen qHTS for Zika virus inhibitors (AID 1347149);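 further: purified recombinant full-length human furin enzyme at 5 nM; fluorescence gain from furin cutting a BOC-RVRR-AMC peptide substrate over 15 min; top concentration of the series differs between compounds; nearly all actives have a fitted effect of over 70% in size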
# Furin (Homo sapiens), sequence (P09958 whole entry, looked up): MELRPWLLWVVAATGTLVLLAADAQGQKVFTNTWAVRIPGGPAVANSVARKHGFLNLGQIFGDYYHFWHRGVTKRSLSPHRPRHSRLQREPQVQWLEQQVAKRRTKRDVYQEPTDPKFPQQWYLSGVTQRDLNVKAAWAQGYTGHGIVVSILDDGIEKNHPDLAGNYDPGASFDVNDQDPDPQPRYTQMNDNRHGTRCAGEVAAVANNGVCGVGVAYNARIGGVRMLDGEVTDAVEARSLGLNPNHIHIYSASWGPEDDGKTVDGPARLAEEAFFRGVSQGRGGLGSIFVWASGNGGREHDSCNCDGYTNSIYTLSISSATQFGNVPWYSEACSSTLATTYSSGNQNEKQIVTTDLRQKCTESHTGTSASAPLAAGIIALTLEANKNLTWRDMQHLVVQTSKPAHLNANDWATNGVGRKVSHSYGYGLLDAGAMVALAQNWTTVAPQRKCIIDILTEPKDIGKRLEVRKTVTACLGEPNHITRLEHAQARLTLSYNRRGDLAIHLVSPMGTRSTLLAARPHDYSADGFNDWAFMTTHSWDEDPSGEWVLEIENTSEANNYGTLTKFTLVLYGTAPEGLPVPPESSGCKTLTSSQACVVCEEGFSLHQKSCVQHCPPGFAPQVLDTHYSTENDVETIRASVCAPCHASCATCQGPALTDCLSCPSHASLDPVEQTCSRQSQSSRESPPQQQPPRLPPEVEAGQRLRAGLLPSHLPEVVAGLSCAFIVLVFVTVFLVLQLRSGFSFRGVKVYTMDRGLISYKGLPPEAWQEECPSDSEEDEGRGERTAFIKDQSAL
# In short: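 Fluorogenic cleavage of BOC-RVRR-AMC (2 microM final, Km ~15 µM) was monitored (ex 340, em 450 nm) at 37C after 15 min RT preincubation of 5 nM furin with compounds in HEPES pH 7.0 buffer with CaCl2 and Triton X-100. Percent inhibition was fitted to a 4-parameter Hill curve.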
# [13] = ZIKV-mCherry secondary qHTS for Zika virus inhibitors (AID 1347158); further: top concentration of the series differs between compounds
# In short: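 Vero cells (5,000/well) were given compound, then infected with ZIKV-mCherry at MOI 1 for 48–72 h at 37 °C. After PFA fixation and Hoechst staining, imaging gave percent mCherry-positive cells. The positivity threshold was RFU above 450, 3 SD over negative controls.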
# [14] = test system: Zika virus NS2B-NS3 protease (linked); experiment: 384 well plate NINDS AMC confirmatory qHTS for Zika virus inhibitors (AID 1347163); details: Recombinant NS2B-NS3 protease, Ac-VKTGKR-AMC fluorescence; further: potency means the concentration at half of the fitted maximal effect; nearly all actives have a fitted effect of over 50% in size
# In short: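 Linked NS2B-NS3 protease (final 5 nM, 30 nM or 60 nM) was preincubated with compounds (final up to 1 mM) for ~15 minutes. Ac-VKTGKR-AMC substrate (final 30 microM) then reacted for 25 minutes at room temperature in the dark. Fluorescence (ex 355/em 460 nm) was normalized to no-enzyme and no-inhibitor controls.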
# [15] = test system: Zika virus NS2B-NS3 protease (linked construct); experiment: 384 well plate NINDS Rhodamine confirmatory qHTS for Zika virus inhibitors (AID 1347164); details: rhodamine-110 peptide substrate fluorescence; further: potency means the concentration at half of the fitted maximal effect; nearly all actives have a fitted effect of over 65% in size
# In short: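 Cleavage of Ac-LKRR-Rhodamine 110 (10 microM final) by linked protease (final 5, 30 or 60 nM) was followed as fluorescence at 485/538 nm after 25 min, room temperature, dark. Compounds preincubated ~15 min.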
# [16] = test system: Zika virus NS2B-NS3 protease (unlinked complex); experiment: Confirmatory screen GU AMC qHTS for Zika virus inhibitors (AID 1347153); further: nearly all actives have a fitted effect of over 70% in size
# In short: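 Fluorescence change (ex 340/em 450 nm) over 15 min, ~20% substrate conversion, normalized to no-inhibitor and no-enzyme controls, then Hill-fitted. Unlinked protease at 25 nM; AMC peptide 10 µM.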
# [17] = Confirmatory screen NINDS Rhodamine qHTS for Zika virus inhibitors (AID 1347161); further: nearly all actives have a fitted effect of over 60% in size; further: potency means the concentration at half of the fitted maximal effect;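 on activity change, negative = inhibition: purified Zika NS2B-NS3 protease with linked NS2B cofactor domain and Rhodamine110 peptide substrate; series mostly up to about 110 µM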
# In short: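 Percent inhibition, normalized to uninhibited and enzyme-free controls, is fitted to a 4-parameter Hill equation. Fluorescence change comes from a 15-min cleavage of 1.5 microM bis-peptide Rhodamine110 substrate by 25 nM linked NS2B-NS3 at room temperature.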
# [18] = Confirmatory screen GU Rhodamine qHTS for Zika virus inhibitors qHTS (AID 1347157)
# In short: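 Buffer 10 mM Tris-HCl pH 8.0, 0.01% Tween 20. Unlinked protease 25 nM; compound preincubation 15 min, RT, protected from light. Substrate Rhod110, 1.5 microM; ~15% conversion in 15 min.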
compound,measurement,setting,value
CC1CC(OC(=O)C(O)c2ccccc2)CC(C)(C)C1 (stereo not given),Potency,[1],inactive
O=C(OCc1ccccc1)c1ccc(O)cc1,outcome,[2],inactive
same,outcome,[3],inactive
same,outcome,[4],inactive
same,outcome,[5],inactive
same,outcome,[6],inactive
same,outcome,[7],inactive
same,outcome,[8],inactive
C[C@@](Cc1ccc(O)c(O)c1)(NN)C(=O)O,outcome,[8],inactive
Nc1ccc(N=Nc2ccccc2)c(N)n1,outcome,[2],inactive
same,outcome,[3],inactive
same,outcome,[4],inactive
same,outcome,[5],inactive
same,outcome,[6],inactive
same,outcome,[7],inactive
same,outcome,[8],inactive
CC/C=C\C/C=C\C/C=C\C/C=C\C/C=C\C/C=C\CCC(=O)O,outcome,[8],inactive
O=C1c2ccccc2C(=O)c2c1ccc(O)c2O,outcome,[2],inactive
same,outcome,[9],inactive
same,outcome,[3],inactive
same,outcome,[4],inactive
same,outcome,[5],inactive
same,outcome,[6],inactive
same,outcome,[7],inactive
CCN(CC)CCOCCOC(=O)C(CC)(CC)c1ccccc1,Potency,[10],inactive
same,Potency,[1],inactive
Oc1ccc(/C=C/c2cc(O)cc(O)c2)cc1,outcome,[2],inactive
same,outcome,[9],inactive
same,outcome,[3],inactive
same,outcome,[5],inactive
same,outcome,[6],inactive
same,outcome,[7],inactive
same,Potency,[11],50.1 µM (active)
same,Potency,[12],26.7 µM (active)
COC(=O)C(CN)c1c[nH]c2ccc(OC)cc12 (stereo not given),outcome,[8],inactive
O=C(O)Cc1nn(Cc2ccc(Br)cc2F)c(=O)c2ccccc12,outcome,[8],inactive
CO[C@H]1C[C@@H]2CC[C@@H](C)[C@@](O)(O2)C(=O)C(=O)N2CCCC[C@H]2C(=O)O[C@H]([C@H](C)C[C@@H]2CC[C@@H](OC(=O)C(C)(CO)CO)[C@H](OC)C2)CC(=O)[C@H](C)/C=C(\C)[C@@H](O)[C@@H](OC)C(=O)[C@H](C)C[C@H](C)/C=C/C=C/C=C/1C,Potency,[10],inactive
same,Potency,[1],inactive
O=C(O)[C@@H]1C[C@H](CP(=O)(O)O)CCN1,outcome,[8],inactive
Cc1cc(-c2ccc(N=Nc3ccc4c(S(=O)(=O)O)cc(S(=O)(=O)O)c(N)c4c3O)c(C)c2)ccc1N=Nc1ccc2c(S(=O)(=O)O)cc(S(=O)(=O)O)c(N)c2c1O,outcome,Furin (Homo sapiens),inactive
same,outcome,[13],inactive
same,Potency,[14],5.62 µM (active)
same,Potency,[15],8.91 µM (active)
CO[C@H]1C[C@H](O[C@@H]2/C(C)=C/C[C@@H]3C[C@@H](C[C@]4(CC[C@H](C)[C@@H](C5CCCCC5)O4)O3)OC(=O)[C@@H]3C=C(C)/C(=N/O)[C@H]4OC/C(=C\C=C\[C@@H]2C)[C@]43O)O[C@@H](C)[C@@H]1O,outcome,[16],inactive
same,Potency,[17],inactive
CC(C)(C)c1ccc(CN2CCN(C(c3ccccc3)c3ccc(Cl)cc3)CC2)cc1 (stereo not given),Potency,[10],inactive
same,Potency,[1],inactive
CC1(C)C(\C=C/C=C\C=C/C=C2/N(CCCCS(=O)(=O)O)c3ccc4ccccc4c3C2(C)C)=[N+](CCCCS(=O)(=O)[O-])c2ccc3ccccc3c21,Potency,[18],3.98 µM (active)
same,outcome,[13],inactive
same,Potency,[17],5.62 µM (active)
same,Potency,[14],39.8 µM (active)
same,Potency,[15],4.47 µM (active)
CC(=O)Oc1cccc2c1C(=O)c1c(OC(C)=O)cc(C(=O)O)cc1C2=O,outcome,[2],inactive
same,outcome,[3],inactive
same,outcome,[5],inactive
same,outcome,[6],inactive
same,outcome,[7],inactive
CCC(C)[C@@H](N)C(=O)O (stereo not given in full),outcome,[8],inactive
N[C@@H](Cc1cc(I)c(Oc2ccc(O)c(I)c2)c(I)c1)C(=O)O,outcome,Furin (Homo sapiens),inactive
same,Potency,[10],14.1 µM (active)
same,Potency,[17],inactive
CCOC(=O)C1=C(COCCN)NC(C)=C(C(=O)OC)C1c1ccccc1Cl (stereo not given),outcome,[8],inactive
CN(C)CCCSc1ccccc1NC(=O)/C=C/c1ccccc1,outcome,[2],inactive
same,outcome,[4],inactive
same,outcome,[5],inactive
same,outcome,[6],inactive
same,outcome,[7],inactive
same,outcome,[8],inactive
COc1ccc2nc(NC(=O)Nc3ccccc3)sc2c1,outcome,[2],inactive
same,outcome,[3],inactive
same,outcome,[4],inactive
same,outcome,[5],inactive
same,outcome,[6],inactive
same,outcome,[7],inactive
same,outcome,[8],inactive
CNC(=O)[C@H](Cc1c[nH]c2ccccc12)NC(=O)[C@@H](CC(=O)NO)CC(C)C,outcome,[8],inactive
C[C@H]1O[C@@H](O[C@H]2[C@@H](O)C[C@H](O[C@H]3[C@@H](O)C[C@H](O[C@H]4CC[C@@]5(C)[C@H](CC[C@@H]6[C@@H]5C[C@@H](O)[C@]5(C)[C@@H](C7=CC(=O)OC7)CC[C@]65O)C4)O[C@@H]3C)O[C@@H]2C)C[C@H](O)[C@@H]1O,outcome,Furin (Homo sapiens),inactive
same,Potency,[12],inactive
same,Potency,[10],inactive
same,Potency,[1],inactive
O=C1CCC(c2ccccc2)(C2CCN(Cc3ccccc3)CC2)C(=O)N1 (stereo not given),outcome,[8],inactive
NC[C@H]1O[C@H](O[C@H]2[C@H](O)[C@@H](O[C@H]3O[C@H](CO)[C@@H](O)[C@H](N)[C@H]3O)[C@H](N)C[C@@H]2N)[C@H](N)C[C@@H]1O,outcome,[8],inactive
CCCCC[C@H](O)/C=C/[C@H]1[C@H](O)CC(=O)[C@@H]1CCCCCCC(=O)O,"activity change, negative = inhibition",[8],5.76% [at 6.83 µM]
C/C(=C\C(=O)OCCCCCCCCC(=O)O)C[C@@H]1OC[C@H](C[C@@H]2O[C@H]2[C@@H](C)[C@H](C)O)[C@@H](O)[C@H]1O,Potency,[10],inactive
same,Potency,[1],inactive
